# In the supplement of paper PMC8728848:
# This excerpt belongs to a sample that is enriched for the strongest signals.
# B1: Ovorubin (Pomacea canaliculata), J7I2T6 (protein)
# chain: MFVATSLLLAIATLVVRASPHNYLIMDIEPPKSVSERDILNLLSPLQVKHSFRVTGSTRLLIVIRLDAQSYEKLDEITVPGKVEVIPAVNMADTMERCGVSWPRVELTDDNVTLFESESTLTDVTKEQLKAMLIGYGEHMSGLLQAHRFEYYQAAGATPHRHFVFVNSVPDEIEVFGREGVDIWGGPGEFVVKPQYVTRI
# Legend:
# Assay in all cases: glycan array binding signal (z-score within array); higher = stronger binding
# Conditions in all cases: glycan notation: IUPAC condensed, linker removed
# [1] = biological target: Fuc(a1-2)Gal(b1-3)GlcNAc(b1-3)[Gal(b1-4)GlcNAc(b1-6)]Gal(b1-4)Glc
# How it was run: (§1)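 The Consortium for Functional Glycomics database supplied 3228 glycan arrays, of which those lacking an available protein sequence were dropped. The binding signal, a within-array Z-score, was averaged across arrays of the same protein sequence and across linkers. Negative scores can be read as non-binding.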
# [2] = biological target: Fuc(a1-2)Gal(b1-4)GlcNAc(b1-3)Gal(b1-4)GlcNAc
# How it was run: as §1
# [3] = biological target: Fuc(a1-2)Gal(b1-4)GlcNAc6S
# How it was run: as §1
# [4] = biological target: Fuc(a1-2)Gal(b1-4)[Fuc(a1-3)]GlcNAc(b1-2)[Fuc(a1-2)Gal(b1-4)[Fuc(a1-3)]GlcNAc(b1-4)]Man(a1-3)[Fuc(a1-2)Gal(b1-4)[Fuc(a1-3)]GlcNAc(b1-2)Man(a1-6)]Man(b1-4)GlcNAc(b1-4)GlcNAc
# How it was run: as §1
# [5] = biological target: Fuc(a1-2)[Gal(a1-3)]Gal(b1-4)GlcNAc
# How it was run: as §1
# [6] = biological target: Fuc(a1-3)[Gal(b1-4)]GlcNAc(b1-2)Man(a1-3)[Fuc(a1-3)[Gal(b1-4)]GlcNAc(b1-2)Man(a1-6)]Man(b1-4)GlcNAc(b1-4)GlcNAc
# How it was run: as §1
# [7] = biological target: Fuc(a1-3)[Gal(b1-4)]GlcNAc(b1-2)Man(a1-3)[Fuc(a1-3)[Gal(b1-4)]GlcNAc(b1-2)Man(a1-6)]Man(b1-4)GlcNAc(b1-4)[Fuc(a1-6)]GlcNAc
# How it was run: as §1
# [8] = biological target: Fuc(a1-3)[Gal(b1-4)]GlcNAc(b1-6)GalNAc
# How it was run: as §1
# [9] = biological target: Gal(a1-3)Gal
# How it was run: as §1
# [10] = biological target: Gal(a1-3)Gal(b1-4)GlcNAc(b1-2)Man(a1-3)[Gal(a1-3)Gal(b1-4)GlcNAc(b1-2)Man(a1-6)]Man(b1-4)GlcNAc(b1-4)GlcNAc
# How it was run: as §1
# [11] = biological target: Gal(a1-3)[Gal(a1-4)]Gal(b1-4)GlcNAc
# How it was run: as §1
# [12] = biological target: Gal(a1-6)Glc
# How it was run: as §1
# [13] = biological target: Gal(b1-3)GlcNAc(b1-2)[Gal(b1-3)GlcNAc(b1-6)]Man(a1-6)[Gal(b1-3)GlcNAc(b1-2)Man(a1-3)]Man(b1-4)GlcNAc(b1-4)GlcNAc
# How it was run: as §1
# [14] = biological target: Gal(b1-3)GlcNAc(b1-3)Gal(b1-3)GlcNAc
# How it was run: as §1
# [15] = biological target: Gal(b1-3)GlcNAc(b1-3)Gal(b1-4)GlcNAc(b1-3)Gal(b1-4)GlcNAc(b1-2)[Gal(b1-3)GlcNAc(b1-3)Gal(b1-4)GlcNAc(b1-3)Gal(b1-4)GlcNAc(b1-6)]Man(a1-6)[Gal(b1-3)GlcNAc(b1-3)Gal(b1-4)GlcNAc(b1-3)Gal(b1-4)GlcNAc(b1-2)Man(a1-3)]Man(b1-4)GlcNAc(b1-4)[Fuc(a1-6)]GlcNAc
# How it was run: as §1
# [16] = biological target: Gal(b1-3)GlcNAc(b1-3)Gal(b1-4)GlcNAc(b1-6)[Gal(b1-3)GlcNAc(b1-3)]Gal(b1-4)Glc
# How it was run: as §1
# [17] = biological target: Gal(b1-3)GlcNAc(b1-6)[Gal(b1-3)]GalNAc
# How it was run: as §1
# [18] = biological target: Gal(b1-3)[Neu5Ac(b2-6)]GalNAc
# How it was run: as §1
# [19] = biological target: Gal(b1-4)GlcNAc(b1-3)Gal(b1-4)GlcNAc(b1-3)Gal(b1-4)GlcNAc(b1-2)Man(a1-3)[Gal(b1-4)GlcNAc(b1-3)Gal(b1-4)GlcNAc(b1-3)Gal(b1-4)GlcNAc(b1-2)Man(a1-6)]Man(b1-4)GlcNAc(b1-4)GlcNAc
# How it was run: as §1
# [20] = biological target: Gal(b1-4)GlcNAc(b1-3)Gal(b1-4)GlcNAc(b1-3)Gal(b1-4)GlcNAc(b1-3)Gal(b1-4)GlcNAc(b1-3)Gal(b1-4)GlcNAc(b1-2)[Gal(b1-4)GlcNAc(b1-3)Gal(b1-4)GlcNAc(b1-3)Gal(b1-4)GlcNAc(b1-3)Gal(b1-4)GlcNAc(b1-3)Gal(b1-4)GlcNAc(b1-6)]Man(a1-6)[Gal(b1-4)GlcNAc(b1-3)Gal(b1-4)GlcNAc(b1-3)Gal(b1-4)GlcNAc(b1-3)Gal(b1-4)GlcNAc(b1-3)Gal(b1-4)GlcNAc(b1-2)Man(a1-3)]Man(b1-4)GlcNAc(b1-4)[Fuc(a1-6)]GlcNAc
# How it was run: as §1
# [21] = biological target: Gal(b1-4)GlcNAc6P
# How it was run: as §1
# [22] = biological target: Gal3S(b1-3)GalNAc
# How it was run: as §1
# [23] = biological target: Gal3S(b1-4)Glc
# How it was run: as §1
# [24] = biological target: Gal3S(b1-4)[Fuc(a1-3)]Glc6S
# How it was run: as §1
# [25] = biological target: Gal3S4S(b1-4)GlcNAc
# How it was run: as §1
# [26] = biological target: Gal3S6S(b1-4)GlcNAc
# How it was run: as §1
binder,measurement,setting,value
B1,glycan array binding signal (z-score),[1],0.184
same,glycan array binding signal (z-score),[2],0.006
same,glycan array binding signal (z-score),[3],0.049
same,glycan array binding signal (z-score),[4],0.485
same,glycan array binding signal (z-score),[5],-0.498
same,glycan array binding signal (z-score),[6],0.055
same,glycan array binding signal (z-score),[7],-0.362
same,glycan array binding signal (z-score),[8],0.355
same,glycan array binding signal (z-score),[9],-0.576
same,glycan array binding signal (z-score),[10],0.572
same,glycan array binding signal (z-score),[11],7.96
same,glycan array binding signal (z-score),[12],-1.13
same,glycan array binding signal (z-score),[13],4.93
same,glycan array binding signal (z-score),[14],-0.763
same,glycan array binding signal (z-score),[15],2.9
same,glycan array binding signal (z-score),[16],-0.801
same,glycan array binding signal (z-score),[17],0.3
same,glycan array binding signal (z-score),[18],-0.862
same,glycan array binding signal (z-score),[19],0.387
same,glycan array binding signal (z-score),[20],2.67
same,glycan array binding signal (z-score),[21],-0.461
same,glycan array binding signal (z-score),[22],0.802
same,glycan array binding signal (z-score),[23],-0.766
same,glycan array binding signal (z-score),[24],3.72
same,glycan array binding signal (z-score),[25],9.33
same,glycan array binding signal (z-score),[26],4.31
